From the supplement of paper PMC9694430

Legend:
Assay in all cases: thermal shift delta Tm vs DMSO control; higher = stronger stabilization (binding)
Details in all cases: 12.5 µM; protein concentration 2 µM
LOC_OS01G01410-cb001 = test system: LOC_OS01G01410-cb001
Procedure, shortened: (§1)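 Rice kinase domain constructs, made in E. coli and purified, were placed in 96-well plates at 2 μM in 19.5 μl of 100 mM potassium phosphate pH 7.5, 150 mM NaCl, 10% glycerol and 5 × SYPRO Orange, with compound in DMSO. A temperature ramp from 25°C to 95°C at 0.05°C/s was used for differential scanning fluorimetry. The melting temperature shift is a triplicate mean compared with DMSO-only protein, derived from Boltzmann fits.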

LOC_OS01G02750-cb003 = test system: LOC_OS01G02750-cb003
Procedure, shortened: as §1

LOC_OS01G10900-cb004 = test system: LOC_OS01G10900-cb004
Procedure, shortened: as §1

LOC_OS01G13800-cb001 = test system: LOC_OS01G13800-cb001
Procedure, shortened: as §1

LOC_OS01G14860-cb001 = test system: LOC_OS01G14860-cb001
Procedure, shortened: as §1

LOC_OS01G21960-cb002 = test system: LOC_OS01G21960-cb002
Procedure, shortened: as §1

LOC_OS01G39600-cb002 = test system: LOC_OS01G39600-cb002
Procedure, shortened: as §1

LOC_OS01G48390-cb002 = test system: LOC_OS01G48390-cb002
Procedure, shortened: as §1

LOC_OS01G51400-cb002 = test system: LOC_OS01G51400-cb002
Procedure, shortened: as §1

LOC_OS01G52050-cb004 = test system: T1, LOC_OS01G52050-cb004
T1 sequence (whole entry): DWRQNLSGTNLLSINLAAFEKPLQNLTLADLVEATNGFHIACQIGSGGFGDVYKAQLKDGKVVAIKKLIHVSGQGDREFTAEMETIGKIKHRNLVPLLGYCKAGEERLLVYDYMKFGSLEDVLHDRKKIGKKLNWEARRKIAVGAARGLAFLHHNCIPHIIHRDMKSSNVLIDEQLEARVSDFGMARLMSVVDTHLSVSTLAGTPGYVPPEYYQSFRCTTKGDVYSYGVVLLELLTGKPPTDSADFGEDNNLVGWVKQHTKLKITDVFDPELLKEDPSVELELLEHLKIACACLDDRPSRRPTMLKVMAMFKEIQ
Procedure, shortened: as §1

LOC_OS01G57100-cb003 = test system: LOC_OS01G57100-cb003
Procedure, shortened: as §1

LOC_OS01G60330-cb001 = test system: LOC_OS01G60330-cb001
Procedure, shortened: as §1

LOC_OS01G60700-cb002 = test system: LOC_OS01G60700-cb002
Procedure, shortened: as §1

LOC_OS01G63280-cb003 = test system: LOC_OS01G63280-cb003
Procedure, shortened: as §1

LOC_OS01G67340-cb003 = test system: LOC_OS01G67340-cb003
Procedure, shortened: as §1

LOC_OS01G70970-cb002 = test system: LOC_OS01G70970-cb002
Procedure, shortened: as §1

LOC_OS02G07810-cb001 = test system: LOC_OS02G07810-cb001
Procedure, shortened: as §1

LOC_OS02G08530-cb003 = test system: LOC_OS02G08530-cb003
Procedure, shortened: as §1

LOC_OS02G14120-cb001 = test system: LOC_OS02G14120-cb001
Procedure, shortened: as §1

LOC_OS02G17970-cb001 = test system: LOC_OS02G17970-cb001
Procedure, shortened: as §1
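Further: purified Escherichia coli-expressed rice kinase domain construct.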

Row | SMILES | thermal shift delta Tm (LOC_OS01G01410-cb001) | thermal shift delta Tm (LOC_OS01G02750-cb003) | thermal shift delta Tm (LOC_OS01G10900-cb004) | thermal shift delta Tm (LOC_OS01G13800-cb001) | thermal shift delta Tm (LOC_OS01G14860-cb001) | thermal shift delta Tm (LOC_OS01G21960-cb002) | thermal shift delta Tm (LOC_OS01G39600-cb002) | thermal shift delta Tm (LOC_OS01G48390-cb002) | thermal shift delta Tm (LOC_OS01G51400-cb002) | thermal shift delta Tm (LOC_OS01G52050-cb004) | thermal shift delta Tm (LOC_OS01G57100-cb003) | thermal shift delta Tm (LOC_OS01G60330-cb001) | thermal shift delta Tm (LOC_OS01G60700-cb002) | thermal shift delta Tm (LOC_OS01G63280-cb003) | thermal shift delta Tm (LOC_OS01G67340-cb003) | thermal shift delta Tm (LOC_OS01G70970-cb002) | thermal shift delta Tm (LOC_OS02G07810-cb001) | thermal shift delta Tm (LOC_OS02G08530-cb003) | thermal shift delta Tm (LOC_OS02G14120-cb001) | thermal shift delta Tm (LOC_OS02G17970-cb001)
1 | O=C(Nc1nc2cccc(-c3ccc(CN4CCS(=O)(=O)CC4)cc3)n2n1)C1CC1 [Filgotinib (GLPG0634)] | 0.4 °C | 0.46 °C | 0.17 °C | 0.3 °C | 0.5 °C | 0.89 °C | -0.06 °C | 0.26 °C | 0.32 °C | 1.03 °C | 1.32 °C | 2.66 °C | 0.53 °C | 0.12 °C | 0.43 °C | 0.37 °C | 0.52 °C | 0.93 °C | 2.91 °C | 0.47 °C
2 | CNc1nc(Nc2cnn([C@H]3CCN(C4COC4)C[C@@H]3F)c2Cl)ncc1C(F)(F)F | 0.23 °C | 0.99 °C | 0.28 °C | 0.15 °C | 0.15 °C | 1.33 °C | 0.09 °C | 1.82 °C | 0.18 °C | 1.16 °C | 0.76 °C | 2.09 °C | 0.99 °C | 0.1 °C | 0.67 °C | 1.35 °C | 0.49 °C | 2.55 °C | 2.26 °C | 0.35 °C
3 | O=C(c1cccc(Cl)c1F)N1CCN(Cc2cccc(Nc3nccs3)n2)CC1 | 0.64 °C | 0.86 °C | 0.24 °C | -0.45 °C | 4.28 °C | 0.14 °C | 2.61 °C | 1.3 °C | 0.25 °C | 4.36 °C | 1.37 °C | 0.61 °C | 1.32 °C | 0.37 °C | 0.2 °C | 0.46 °C | 1.01 °C | 2.51 °C | 9.07 °C | -0.27 °C
4 | CN1CCN(c2ccc3nc(-c4c(N)c5c(F)cccc5[nH]c4=O)[nH]c3c2)CC1 [Dovitinib (TKI-258, CHIR-258)] | 6.03 °C | 2.05 °C | 2.59 °C | -0.2 °C | 0.79 °C | 2.56 °C | 2.01 °C | 1.63 °C | 0.56 °C | 3.72 °C | -0.17 °C | 10.3 °C | 1.43 °C | 0.59 °C | 2.72 °C | 3.99 °C | 0.53 °C | 2.72 °C | 4.01 °C | -0.27 °C
5 | CC(C)CC(NC(=O)C(Cc1ccccc1)NC(=O)C(CCC(N)=O)NC(=O)C(Cc1ccc(O)cc1)NC(=O)C(C)NC(=O)CNC(=O)C(CCCCN)NC(=O)C(Cc1c[nH]c2ccccc12)NC(=O)C(NC(=O)C(Cc1c[nH]c2ccccc12)NC(=O)C(CCCCN)NC(=O)CNC(=O)C(CC(N)=O)NC(=O)C(CCC(=O)O)NC(=O)C(Cc1c[nH]c2ccccc12)NC(=O)C(NC(=O)C(Cc1c[nH]c2ccccc12)NC(=O)C(CO)NC(=O)CNC(=O)C1CCCN1C(=O)C(Cc1c[nH]c2ccccc12)NC(=O)C(CCC(N)=O)NC(=O)C(Cc1ccccc1)NC(=O)CNC(=O)C(N)Cc1c[nH]cn1)C(C)O)C(C)O)C(=O)NC(CCCCN)C(=O)NCC(=O)NCC(=O)NCC(=O)NCC(=O)NC(CO)C(=O)NC(CCCNC(=N)N)C(=O)NC(CCCNC(=N)N)C(=O)NC(CCCNC(=N)N)C(=O)NC(CCCNC(=N)N)C(=O)NC(CCCNC(=N)N)C(=O)NC(CCCNC(=N)N)C(=O)NC(CCCNC(=N)N)C(=O)NC(CCCNC(=N)N)C(=O)NC(CCCNC(=N)N)C(=O)O (stereo not given) | 0.36 °C | -0.66 °C | 1.09 °C | 1.22 °C | 0.08 °C | 1.26 °C | 2 °C | 1.2 °C | -0.25 °C | 1.43 °C | 0.58 °C | 0.74 °C | 0.22 °C | 0.38 °C | 1.17 °C | 0.55 °C | 0.74 °C | 0.87 °C | 1.8 °C | -0.53 °C
6 | CN(C)CCCn1cc(C2=C(c3c[nH]c4ccccc34)C(=O)NC2=O)c2ccccc21 | 0.25 °C | 0.71 °C | 0.3 °C | 0.25 °C | 1.17 °C | 2.73 °C | 0.78 °C | -0.07 °C | 0.26 °C | -0.04 °C | 0.59 °C | 1.19 °C | 0.85 °C | 0.38 °C | 0.56 °C | 0.73 °C | 0.35 °C | 0.74 °C | 0.09 °C | 0.48 °C
7 | C#Cc1cccc(Nc2ncnc3cc(OC)c(OCCCCCCC(=O)NO)cc23)c1 | 0.66 °C | 0.59 °C | 0.97 °C | 0.44 °C | 0.54 °C | 0.53 °C | 1.06 °C | 1.12 °C | 0.13 °C | 0.41 °C | 0.24 °C | 0.19 °C | 0.52 °C | 0.06 °C | -0.47 °C | 0.22 °C | 0.79 °C | 0.57 °C | 1.05 °C | 0.31 °C
8 | CNCc1ccc(-c2cc(-c3nc(-c4ccc(S(=O)(=O)C(C)C)cc4)cnc3N)on2)cc1 | 1.4 °C | 1.1 °C | 3 °C | 0.25 °C | 4.67 °C | 1.88 °C | 1.85 °C | 0.69 °C | 0.46 °C | 1.41 °C | 1.41 °C | 0.91 °C | 1.58 °C | 0.5 °C | 0.06 °C | 0.3 °C | 2.33 °C | 1.56 °C | 2.23 °C | 1.43 °C
9 | CC#CC(=O)N1CCC[C@H]1c1nc(-c2ccc(C(=O)Nc3ccccn3)cc2)c2c(N)nccn12 [Acalabrutinib (ACP-196)] | 0.74 °C | 0.55 °C | 0.53 °C | 0.19 °C | 0.36 °C | 0.47 °C | 0.15 °C | 0.22 °C | -0.06 °C | -0.21 °C | 0.82 °C | 0.94 °C | 1.14 °C | 0.05 °C | 0.39 °C | 0.4 °C | 0.04 °C | 0.89 °C | 0.57 °C | 0.74 °C
10 | Cc1c(C(=O)N2CCOc3ccc(-c4ccc(N)nc4)cc3C2)ccc(S(C)(=O)=O)c1F | 0.69 °C | 0.8 °C | 0.01 °C | 0.06 °C | 0.22 °C | 0.19 °C | -0.01 °C | 0.13 °C | 0.26 °C | 0.52 °C | -0.07 °C | 0.34 °C | 0.98 °C | 0.62 °C | 0.21 °C | 0.48 °C | -0.03 °C | 0.91 °C | 0.74 °C | 0.12 °C
